Results filed as inconclusive are left out. A call without a number means that no potency is given here. Calls of active or inactive are those of the source. The call rests on the fitted dose curve; in most records, active means well fitted inhibition curve with a large enough effect; inconclusive means small, poorly fitted or top-dose-only effect; inactive means no such curve, though single readings can be large or run the other way.
Potency means the concentration at half of the fitted maximal effect.

The test addresses Luciferin 4-monooxygenase (Photinus pyralis) (UniProt P08659). Kind of test: Confirmatory firefly luciferase (FLuc) qHTS assay for identification of artifact compounds. As to conditions: purified FLuc enzyme, luminescence, 5 min; series mostly up to 38.9 µM. A digest of the protocol:
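Compounds were preincubated 15 min at room temperature with 10 uM D-luciferin and 10 uM ATP in Tris acetate pH 7.6. 10 nM Photinus pyralis luciferase was then added, and luminescence was read after 5 min.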
A general note: qHTS replaces the single test concentration by a dilution series.
In the case of `COc1ccc(N2CC(NC(=O)COc3ccccc3)CC2=O)cc1OC` (stereo not given), the Potency entry was “inactive”.
Under `O=C(Nc1ccc(Br)cc1)c1cc(-c2cccs2)nc2ccccc12` stands “inactive”.
Regarding `O=C(Nc1nnc(-c2ccncc2)s1)Nc1cccc2ccccc12`, the Potency result was “inactive”.
For `Cc1ccc(Nc2c(-c3ccsc3)nc3cccc(C)n23)cc1`, the Potency entry was “inactive”.
For the molecule `CC(=O)c1ccc(NS(=O)(=O)c2ccc(-c3cc(C)no3)s2)cc1`, the Potency result is “inactive”.
Under `CC(C)(C)OC(=O)N1CCC[C@H]1C(=O)N1CCC(C(=O)N[C@H](Cc2ccccc2)C(=O)NCc2ccc(F)cc2)CC1` stands “inactive”.
Then `COc1ccccc1CNc1ccc(-c2nc(-c3cccnc3)no2)cc1[N+](=O)[O-]`, with “inactive”.
As to `Cc1nc(-c2ccc(Cl)cc2)sc1CCNC(=O)c1ccco1`, the Potency result was “inactive”.
Take `COc1ccc(C(=O)Nc2noc3ccccc23)cc1`: the Potency was 864 nM (active).
For the molecule `O=c1cc(-c2ccc(O)cc2)oc2cc(O[C@@H]3O[C@H](CO)[C@H](O)[C@H](O)[C@H]3O)cc(O)c12`, the Potency result is “inactive”.
As for `Cc1ccc(NC(=O)CSc2ccc(-c3cccs3)nn2)cc1Cl`, the Potency entry is “inactive”.
Then `CCOc1ccccc1NC(=O)CSc1nc2c(oc3ccccc32)c(=O)n1-c1ccc(F)cc1`, with “inactive”; and `O=C(Nc1ccc(F)cc1F)c1ccc(-n2cnnc2)cc1`, with “inactive”; and `C[C@@H]1CC2(OC3C[C@@]4(C)C5=CC[C@H]6C(C)(C)C(O[C@@H]7OC[C@@H](O)[C@H](O)[C@H]7O)CC[C@@]67C[C@@]57CC[C@]4(C)C31)OC(O)C1(C)OC21` (stereo not given in full), with “inactive”.
Then `Cc1nc(CC(=O)Nc2ccc(C)c(C)c2)cs1`, with “inactive”.

For the origin of these results see PubChem BioAssay AID1845227 (National Center for Advancing Translational Sciences (NCATS), 2023).
